In PubChem BioAssay (EPA / NIEHS):
Values joined by “and” are separate entries in the source; they are usually repeats but may differ in a detail not shown here. Equal entries are not always repeated. Inconclusive results are not listed. Active and inactive are the calls of the source. Rule for the calls: active = hit-call score of the fitted dose curve at least 0.9, where 1 is the maximum; inconclusive = response in the unintended direction; inactive = score below 0.9.

What follows are molecules tested against human Epidermal Growth Factor Receptor (EGFR), EGFR (gene 1956) (UniProt P00533) (assay: NVS_ENZ_hEGFR: NovaScreen (NVS) Enzymatic Assay for human Epidermal Growth Factor Receptor (EGFR) (AID 2283151)).
Procedure: NVS_ENZ_hEGFR is a biochemical, single-readout assay that uses extracted gene-proteins in a cell-free assay. Measurements were taken 1 hour after chemical dosing in a 384-well plate.NVS_ENZ_hEGFR is one of one assay component(s) measured or calculated from the NVS_ENZ_hEGFR assay. It is designed to make measurements of enzyme activity, a form of enzyme reporter, as detected with fluorescence intensity signals by Fluorescence and electrophoretic mobility shift technology.Data from the assay component NVS_ENZ_hEGFR was analyzed into 1 assay endpoint. This assay endpoint, NVS_ENZ_hEGFR, was analyzed in the positive analysis fitting direction relative to DMSO as the negative control and baseline of activity. Using a type of enzyme reporter, loss-of-signal activity can be used to understand changes in the enzymatic activity as they relate to the gene EGFR. Furthermore, this assay endpoint can be referred to as a primary readout, because this assay has produced multiple assay endpoints where this one serves a enzymatic activity function. To generalize the intended target to other relatable targets, this assay endpoint is annotated to the kinase intended target family, where the subfamily is receptor tyrosine kinase.
Binding assays used specific radioligands (tritiated, iodinated) with non-radioactive competitive displacement ligands in agonist or antagonist protocols (as indicated) and various reference compounds and inhibitors to titrate specific binding to receptors and transporters. Most enzyme assays (CYPs, kinases, phosphatases, proteases, HDACs) used recombinant protein and specific substrates (fluorescence mostly, some colorimetric and radioactive) and inhibitors, followed by a biochemical separation of substrate and product. All assays for the biochemical HTS were initially run in duplicate at a single concentration (10 uM for CYP450 assays and 25 uM for all others). Assay-chemical combinations meeting a pre-defined threshold (e.g., 30% inhibition and other criteria defined below) were then run in singleton concentration-response format with maximum concentration of 20 uM for CYPs and 50 uM for all others. Each assay was run with positive and negative controls, and concurrent controls on every plate. The follow-up (secondary) screen tested active chemical-pairs in concentration series, as well as a few additional assays not tested in the primary screen, some selected negative inactives, and several cases re-run in the concentration series for confirmatory purposes.

Chain of human Epidermal Growth Factor Receptor (EGFR), EGFR (gene 1956) (P00533 whole entry, looked up): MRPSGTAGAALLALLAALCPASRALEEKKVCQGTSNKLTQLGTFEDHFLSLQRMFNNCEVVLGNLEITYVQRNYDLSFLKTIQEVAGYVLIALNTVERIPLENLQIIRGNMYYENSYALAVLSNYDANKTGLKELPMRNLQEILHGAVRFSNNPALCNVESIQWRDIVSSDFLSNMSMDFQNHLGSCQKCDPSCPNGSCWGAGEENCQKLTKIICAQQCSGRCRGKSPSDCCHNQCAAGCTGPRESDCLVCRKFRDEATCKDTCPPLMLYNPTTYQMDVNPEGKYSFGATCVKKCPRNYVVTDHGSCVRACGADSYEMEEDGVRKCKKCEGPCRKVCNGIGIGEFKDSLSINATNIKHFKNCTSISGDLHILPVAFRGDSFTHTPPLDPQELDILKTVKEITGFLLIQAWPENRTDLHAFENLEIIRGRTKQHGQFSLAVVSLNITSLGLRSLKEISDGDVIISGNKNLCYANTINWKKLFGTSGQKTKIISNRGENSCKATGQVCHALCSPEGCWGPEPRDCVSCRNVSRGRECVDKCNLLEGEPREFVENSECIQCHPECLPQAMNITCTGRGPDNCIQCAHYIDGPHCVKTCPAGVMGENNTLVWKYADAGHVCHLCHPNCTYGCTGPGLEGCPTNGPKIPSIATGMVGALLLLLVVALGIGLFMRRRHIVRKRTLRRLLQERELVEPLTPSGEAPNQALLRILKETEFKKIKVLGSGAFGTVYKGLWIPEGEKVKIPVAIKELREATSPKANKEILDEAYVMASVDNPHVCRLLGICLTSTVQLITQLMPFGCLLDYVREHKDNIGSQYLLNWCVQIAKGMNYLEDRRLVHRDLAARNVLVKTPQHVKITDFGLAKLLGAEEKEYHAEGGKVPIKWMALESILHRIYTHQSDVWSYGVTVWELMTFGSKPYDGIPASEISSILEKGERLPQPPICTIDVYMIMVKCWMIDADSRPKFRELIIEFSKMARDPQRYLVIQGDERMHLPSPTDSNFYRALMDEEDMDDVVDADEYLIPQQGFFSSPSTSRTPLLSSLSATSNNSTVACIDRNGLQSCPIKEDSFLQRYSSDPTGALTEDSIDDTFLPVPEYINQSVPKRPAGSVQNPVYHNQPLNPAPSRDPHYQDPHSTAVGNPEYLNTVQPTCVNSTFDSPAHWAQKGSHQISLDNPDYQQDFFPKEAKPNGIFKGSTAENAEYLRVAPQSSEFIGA

SMILES | outcome | AC50
CN(C)C(=O)NC1(c2ccccc2)CCN(CCC[C@]2(c3ccc(Cl)c(Cl)c3)CCCN(C(=O)c3ccccc3)C2)CC1 | inactive | –
CCCC(CCC)C(=O)O | inactive | –
Nc1ccc2c(c1)C(=O)c1ccccc1C2=O | inactive | –
O=C(OCCCCCOC(=O)c1ccccc1)c1ccccc1 | inactive | –
O=C(O)Cc1cc(I)c(Oc2cc(I)c(O)c(I)c2)c(I)c1 | inactive | –
O=C(c1ccc(O)cc1O)c1ccc(O)cc1O | – | 25 µM (active)
CC(=O)Oc1ccccc1C(=O)O | inactive | –
O=C(O)c1cccc(Oc2ccccc2)c1 | inactive | –
O=C(O)c1[nH]n(-c2ccc(S(=O)(=O)O)cc2)c(=O)c1N=Nc1ccc(S(=O)(=O)O)cc1 | inactive | –
O=C(O)c1cc(N=Nc2ccc(S(=O)(=O)Nc3ccccn3)cc2)ccc1O | – | 3.95 µM (active)
FC(F)(F)C(F)(F)C(F)(F)C(F)(F)C(F)(F)C(F)(F)CCI | inactive | –
COC(=O)[C@H]1[C@H]2C[C@@H]3c4[nH]c5cc(OC)ccc5c4CCN3C[C@H]2C[C@@H](OC(=O)c2cc(OC)c(OC)c(OC)c2)[C@@H]1OC | inactive | –
O=C(O)Cc1cc(I)c(Oc2ccc(O)c(I)c2)c(I)c1 | inactive | –
CCO[Si](CCCNC(N)=O)(OCC)OCC | inactive | –
O=C(Oc1ccccc1)c1cccc(C(=O)Oc2ccccc2)c1 | inactive | –
CCN(Cc1cccc(S(=O)(=O)O)c1)c1ccc(C(=C2C=CC(=[N+](CC)Cc3cccc(S(=O)(=O)O)c3)C=C2)c2ccccc2S(=O)(=O)[O-])cc1 | – | 12.1 µM (active)
Cc1ccc(N)cc1O | inactive | –
CC/C(=C(/CC)c1ccc(O)cc1)c1ccc(O)cc1 | inactive | –

SMILES | outcome | AC50
NC=O | inactive | –
CN1C(=O)N(c2ccccc2Br)Cc2cnc(Nc3ccc4c(c3)OCC(CO)O4)nc21 (stereo not given) | – | 0.00229 µM (active)
CCc1c(C(=O)NN2CCCCC2)nn(-c2ccc(Cl)cc2Cl)c1-c1ccc(Br)cc1 | inactive | –
CC(C)CCCCCCOC(=O)C1CCCCC1C(=O)OCCCCCCC(C)C (stereo not given) | inactive | –
NCCO | inactive | –
N#C[C@@H]1CC(F)(F)CN1C(=O)CNC1CC2CCC(C1)N2c1ncccn1 (stereo not given in full) | inactive | –
CCCCCCCC/C=C\CCCCCCCC(=O)OC[C@@H](O)[C@H]1OC[C@H](O)[C@H]1O | inactive | –
CCCCCCCCCCCCc1ccccc1S(=O)(=O)O | – | 12.6 µM (active)
COc1c(Cl)ccc(Cl)c1C(=O)O | inactive | –
Cc1ncc([C@@H](CCCCCCc2ccc3c(n2)NCCC3)CC(=O)O)cn1 | inactive | –
CC(C)(c1ccc(O)cc1)c1ccc(O)cc1 | inactive | –
Cc1ccc2ncccc2c1 | inactive | –
COc1cc(C(=O)NC2CCN(C)CC2)ccc1Nc1ncc2c(n1)N(C1CCCC1)CC(F)(F)C(=O)N2C | – | 12.2 µM (active)
O=c1[nH]cnc2c1ncn2[C@H]1CC[C@@H](CO)O1 | inactive | –
S=C(S)NCCNC(=S)S.[Mn+2].[S-]C([S-])=NCCN=C([S-])[S-].[Zn+2] | – | 9.13 µM (active) and 9.55 µM (active) and 21.4 µM (active)
CCCCCCC(CCCCCCCCCCC(=O)OCC(COC(C)=O)OC(C)=O)OC(C)=O (stereo not given) | inactive | –
CC(C)CCCCCCc1ccc(O)cc1 | inactive | –
